Pol kappa inh – qHTS for Inhibitors of Polymerase Kappa; DNA polymerase kappa (Homo sapiens), Q9UBT6; hit rate 0.53% among 400,000; Potency, µM (top dose mostly 107 µM), without a hit: at the highest dose activity, negative = inhibition, actives largely listed as inhibitors; purified Pol kappa, fluorescent DNA synthesis assay, 10 min; also: % is scaled to controls: 0 for no effect and ±100 for the full control effect
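First, compounds were pin-transferred onto 10 nM Pol kappa. After 15 min at room temperature, substrate was added to 50 nM final. Fluorescence was then measured kinetically at 0 and 10 min.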
Pol beta inh – qHTS Assay for Inhibitors of DNA Polymerase Beta; P06746; Pol beta primer extension/strand displacement, fluorescence kinetic; Potency, µM (titrated, usually from 114 µM), for inactives: at the top dose activity change, negative = inhibition, actives largely listed as inhibitors; hit rate 1.3% among 340,000; also: % is scaled to controls: 0 for no effect and ±100 for the full control effect
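Values derive from four-parameter Hill fits of normalized kinetic data: reads at 0 and 10 min following addition of 50 nM substrate to 10 nM Pol beta preincubated 15 min with compound.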
GLS inh – qHTS for Inhibitors of Glutaminase (GLS); GLS enzymatic activity, qHTS titration; Potency, µM (top dose mostly 45.5 µM), for inactives: at the highest dose activity change, negative = inhibition, usual class: inhibitors; hit rate 0.21% among 410,000; AID 624170, 2012; also: % is scaled to controls: 0 for no effect and ±100 for the full control effect
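Read-out is an Amplex red fluorescence increase coupled through glutamate oxidase and HRP, measured before and after 30 min room-temperature incubation. hKGA is in 45 mM KH2PO4 (pH 8.2) with 0.02% Tween-20; glutamine added as 1mM solution.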
POLH inh – qHTS for Inhibitors of Polymerase Eta | recombinant Pol eta, fluorescent DNA replication assay | Potency, µM (titrated, usually from 114 µM), for the others: top-dose activity change, negative = inhibition, usual class: inhibitors | DNA polymerase eta (Homo sapiens), Q9Y253 | hit rate 1.2% among 390,000; also: % is scaled to controls: 0 for no effect and ±100 for the full control effect
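Pol eta at 10 nM preincubated with compounds 15 min at room temperature; reaction started with fluorescent substrate (50 nM final) and read kinetically at 0 and 10 min.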
POLI inh – qHTS for Inhibitors of Polymerase Iota; DNA polymerase iota (Homo sapiens), Q9UNA4; Potency, µM (titrated, usually from 115 µM), for inactives: top-dose activity, negative = inhibition, hits mostly inhibitors; Pol iota fluorescent replication assay, 10 min; hit rate 1% among 390,000
Target sequence (Q9UNA4 whole entry, looked up): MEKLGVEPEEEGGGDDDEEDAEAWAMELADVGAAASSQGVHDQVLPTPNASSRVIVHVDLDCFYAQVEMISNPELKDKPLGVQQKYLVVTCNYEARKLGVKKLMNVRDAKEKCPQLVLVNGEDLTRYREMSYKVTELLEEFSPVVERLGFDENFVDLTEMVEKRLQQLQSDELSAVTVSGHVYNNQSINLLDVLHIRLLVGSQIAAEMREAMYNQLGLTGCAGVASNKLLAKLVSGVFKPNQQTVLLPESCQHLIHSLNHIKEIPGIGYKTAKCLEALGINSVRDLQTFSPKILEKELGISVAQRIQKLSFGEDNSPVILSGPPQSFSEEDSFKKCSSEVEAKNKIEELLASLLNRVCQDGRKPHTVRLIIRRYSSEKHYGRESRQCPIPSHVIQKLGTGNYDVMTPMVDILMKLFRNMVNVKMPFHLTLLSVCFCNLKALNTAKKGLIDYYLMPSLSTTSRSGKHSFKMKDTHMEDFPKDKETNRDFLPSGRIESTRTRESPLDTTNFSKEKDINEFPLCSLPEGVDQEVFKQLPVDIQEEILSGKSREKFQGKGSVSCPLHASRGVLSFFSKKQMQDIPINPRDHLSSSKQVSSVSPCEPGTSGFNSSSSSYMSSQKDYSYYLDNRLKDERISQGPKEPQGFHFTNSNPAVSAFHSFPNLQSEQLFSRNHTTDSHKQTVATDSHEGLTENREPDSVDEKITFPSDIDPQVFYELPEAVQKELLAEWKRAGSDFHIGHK
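Fluorescent replication assay read twice, at 0 min and 10 min after adding 50 nM (final) substrate. Enzyme (10 nM) and compounds were first incubated 15 min at room temperature; enzyme-free buffer wells were negative controls.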
KAT2A inh – qHTS Assay for Inhibitors of GCN5L2. GCN5L2 HAT assay, ThioGlo1 CoA-SH fluorescence. Potency, µM (top dose mostly 58.9 µM), without a hit: at the top dose activity change, negative = inhibition, actives largely listed as inhibitors. hit rate 0.21% among 390,000. AID 504327, 2011; also: % is scaled to controls: 0 for no effect and ±100 for the full control effect
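Preincubate 20nM GCN5L2 with compound 15 min, RT → add 50uM ThioGlo1 + 75uM H3(1-25) + 70uM acetyl-CoA → read fluorescence 0 and 20 min. Primary qHTS; fluorescent artifacts likely.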
Starred values were filed as active, the others as inactive; ? = inconclusive; . = no result shown; [ ] = dose if it differs, or a comment. Sampled rows, rich in hits. Any-hit rate of the full collection: about 2.4%. Calls follow the shape of the dose curve; as a rule, active = well fitted inhibition curve with a large enough effect; inconclusive = small, poorly fitted or top-dose-only effect, or another doubt; inactive = no such curve, though single readings can be large or run the other way. Potency is read from the fitted curve at half-maximal effect.

SMILES | Pol kappa inh | Pol beta inh | GLS inh | POLH inh | POLI inh | KAT2A inh
O=C(CN1C(=O)S/C(=C\c2ccccc2)C1=O)NC1CCS(=O)(=O)C1 (stereo unspecified) | 10% | 42% | -26% | -2% | 45% | -9%
CC1CCN(C(c2ccc(F)cc2)c2sc3nc(-c4ccco4)nn3c2O)CC1 (stereo unspecified) | 0%[60.1 µM] | 11% | 4% | -6% | 16% | -14%
CNc1ccc(Br)cc(C(=O)/C=C/c2ccc(OC)cc2OC)c1=O | ? | ? | 4% | 45µM* | 11µM* | -20%
COc1ccc(NC(=O)c2cc(-c3ccccc3Cl)on2)cc1OC | ? | 16% | 2% | -4% | 79µM* | -16%
Cc1cc(C)n(CCc2nc(-c3cc4ccccc4o3)cs2)n1 | -12% | 3% | 1% | -24% | 24% | -6%
Cc1cc(N)c2ccccc2[n+]1CCCCCCCCCC[n+]1c(C)cc(N)c2ccccc21 | ? | 32µM* | -23%[20 µM] | -11%[57.1 µM] | ? | -7%
COc1ccc(OCC(=O)Nc2ccccc2Cl)cc1 | -1% | 18µM* | -1% | -3% | 24% | -1%
COc1ccc(CC(=O)N2CCCc3ccccc32)cc1OC | -13% | -17% | 13% | -5% | 89µM* | 0%
Cc1cccc(NC(=O)C2CCCN(S(=O)(=O)c3cccc4nonc34)C2)c1C (stereo unspecified) | 0% | 9% | -9% | -4% | 12% | -20%
O=C1CNC(=O)/C(=C/c2ccco2)N1 | 79µM* | -15% | 2% | -1% | ? | -6%
Cc1cc(C)cc(NC(=O)Oc2ccccc2N2CCCCC2)c1 | 3% | 9% | 10µM* | -13% | 34% | 1%
CCCCC1=CC2=C(c3ccco3)C(=O)C(C)(OC(=O)c3ccc(OC)cc3)C(=O)C2=CN1Cc1ccccc1 (stereo unspecified) | -3% | 45µM* | 22% | 50µM* | ? | -19%
CN(C)C(=O)COC(=O)c1ccccc1OCC(=O)Nc1ccc(Br)cc1 | -6% | . | . | . | 0% | .
Cc1ccc(OCC(=O)OCc2cc(=O)n3nc(-c4cccs4)sc3n2)cc1 | 0% | ? | -4% | -8% | ? | 1%
O=C(O)c1cc(NCc2cc(O)ccc2O)ccc1O | 50µM* | . | . | . | 18µM* | -15%
Cc1ccc(NC(=O)CSc2ccc(-c3sc(-c4ccccc4)nc3C)nn2)cc1F | 3% | 2% | 1% | -21% | 4% | -8%
COc1ccc(C(=O)n2nc(-c3ccco3)nc2N)cc1 | 1% | 25µM* | 13% | -4% | 16% | -2%
CCOc1cc(CO)cc(Br)c1OCC(=O)Nc1ccccc1C | 1%[60.1 µM] | -13% | -2% | -1% | 20% | -6%
O=C1/C(=C\c2ccncc2)CCc2ccccc21 | 13% | . | -8% | ? | ? | -4%
CC(=O)Nc1ccc(-c2cn3cc(C)ccc3n2)cc1 | -8% | 13% | 8% | -15% | 3% | 4%
CCCCn1c(SCC(=O)c2ccc(O)c(O)c2)nc2ccsc2c1=O | -22% | ? | 9% | 8.9µM* | ? | -4%
NC(=O)c1ccc(NC(=O)Cc2cccs2)cc1 | ? | 40µM* | -23% | 50µM* | ? | -13%
CCOc1ccccc1CNC(=O)c1cc(-c2ccc(C)c(C)c2)nc2ccccc12 | 0%[60.1 µM] | -1% | -7% | -21% | 49% | -18%
NC(=O)CN1CCN(c2ccccc2F)CC1 | -9% | 13% | 10% | -10% | 9% | -15%
CC1=CCC2C(=O)N(c3nc4ccccc4n3C)C(=O)C2C1 (stereo unspecified) | -24% | 25µM* | -1% | ? | ? | .
SMILES | Pol kappa inh | Pol beta inh | GLS inh | POLH inh | POLI inh | KAT2A inh
CCOC(=O)c1c(-c2ccco2)csc1NC(=O)CSc1nnc(N)s1 | ? | 28µM* | 2% | ? | 35µM* | -13%
COc1cccc(NC(=O)Cn2c(=O)n(CCC(=O)NCc3ccccc3OC)c(=O)c3ccccc32)c1 | 9% | -1% | 1% | 4% | ? | -5%
O=C(/C=C/c1ccco1)NC(=S)Nc1ccc(Cl)cn1 | -32% | 35µM* | 23% | ? | ? | 3%
COc1ccc(NC(=O)NNC(=O)c2ccc(-c3ccccc3)cc2)c(OC)c1 | -6% | 1% | 17% | -16% | -15% | -4%
CN(Cc1ccsc1)C(=O)Cn1cc(Br)ccc1=O | -17% | 16% | 10% | -3% | 22µM* | -4%
O=C(COC(=O)Cc1n[nH]c(=O)c2ccccc12)Nc1ncc(Cl)cc1Cl | -3% | . | -3% | 79µM* | 12% | -5%
O=C1NN(c2ccc(F)cc2)C(=O)/C1=C\C=C\c1ccco1 | ? | ? | 3% | ? | ? | -22%
O=C(N/N=C/c1ccncc1)c1ccc(NC(=O)c2cccc(Cl)c2)cc1 | ? | 8.9µM* | 0% | ? | ? | -25%
CCOC(=O)C1=C(C)NC(=S)NC1c1ccco1 (stereo unspecified) | ? | 0% | 21% | ? | 22µM* | -5%
COc1ccc(-c2cc3ccc(O)c(CN4CCC(C)CC4)c3oc2=O)cc1 | -5%[60.1 µM] | 24% | 5% | -23% | ? | 28µM*
C=CCOc1ccc(/C=C2\SC(=S)N(C(C(=O)O)c3ccccc3)C2=O)cc1 (stereo unspecified) | -4% | 5% | -1% | 79µM* | ? | 0%
O=c1cc(COc2ncnc3c(Cl)cc(Cl)cc23)nc2sccn12 | -24% | ? | 1% | 0% | ? | 3%
Cc1ccc(C)c(N2CCN(C(c3ccc(F)cc3)c3nnc(-c4ccccc4)o3)CC2)c1 (stereo unspecified) | ? | 10% | 1% | -8% | 89µM* | -19%
Cc1ccc(C=C2C(=O)c3ccccc3C2=O)s1 | -16% | -1% | -12% | ? | 25µM* | -3%
CCOc1ccc(N=Nc2c(=O)[nH]n3c(=O)c4c([nH]c23)CCCC4)cc1 | -12% | 50µM* | ? | -18% | 20% | -6%

Compound activity (PubChem)
